In PubChem BioAssay (Tox21):
Unmarked numbers belong to inactive results. Results filed as inconclusive are left out. Where a call stands in place of a potency, no number is given. Active and inactive are the calls of the source. Calls follow the shape of the full dose curve.

target: Acetylcholinesterase (Homo sapiens) (UniProt P22303); assay: Acetylcholinesterase (AChE) small molecule antagonists: colormetric cell-based qHTS assay (AID 1347395); conditions: SH-SY5Y cells AChE activity, colorimetric (Ellman); series mostly up to 115 µM; also: nearly all actives have a fitted effect of over 30% in size
How it was run: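 Cells (SH-SY5Y, 2,000 per well) are seeded and left overnight at 37 C. Compound is added for 30 min, then DTNB and acetylthiocholine for a further 90 min at 37 C before absorbance-based thiocholine detection.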

Sequence of Acetylcholinesterase (Homo sapiens) (P22303 whole entry, looked up): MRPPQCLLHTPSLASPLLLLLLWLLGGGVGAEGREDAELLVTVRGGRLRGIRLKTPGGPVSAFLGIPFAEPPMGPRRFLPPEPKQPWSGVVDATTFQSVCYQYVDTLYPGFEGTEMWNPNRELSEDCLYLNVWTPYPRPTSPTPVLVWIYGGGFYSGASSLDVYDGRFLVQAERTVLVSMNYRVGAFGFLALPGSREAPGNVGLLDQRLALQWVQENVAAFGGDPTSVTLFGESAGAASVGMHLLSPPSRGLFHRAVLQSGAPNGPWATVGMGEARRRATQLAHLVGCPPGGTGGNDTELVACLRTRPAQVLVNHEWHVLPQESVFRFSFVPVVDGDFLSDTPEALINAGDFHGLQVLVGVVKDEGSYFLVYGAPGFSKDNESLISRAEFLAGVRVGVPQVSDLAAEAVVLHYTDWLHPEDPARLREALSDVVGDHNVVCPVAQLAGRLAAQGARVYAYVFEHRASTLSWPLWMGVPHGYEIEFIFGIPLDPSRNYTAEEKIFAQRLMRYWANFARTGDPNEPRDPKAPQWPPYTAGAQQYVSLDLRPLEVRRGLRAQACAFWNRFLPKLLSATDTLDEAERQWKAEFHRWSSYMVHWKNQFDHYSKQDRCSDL

SMILES | Potency | outcome | activity, negative = inhibition
COc1ccc2nc(N)sc2c1 | inactive |  | 
CCOc1ccccc1OCC1CNCCO1 (stereo not given) |  | inactive | 
CCC(Cc1c(I)cc(I)c(N)c1I)C(=O)O (stereo not given) | inactive |  | 
CC/C(=C\C(=N/O)C(N)=O)C(C)[N+](=O)[O-] (stereo not given) | inactive |  | 
Cc1cccc(OCCOc2cccc(C)c2)c1 | inactive |  | 
CCCCCCCC(=O)Oc1c(Br)cc(C#N)cc1Br | inactive |  | 
CCc1c(C(=O)NN2CCCCC2)nn(-c2ccc(Cl)cc2Cl)c1-c1ccc(Br)cc1 | inactive |  | 
Fc1ccccc1 | inactive |  | 
CC1=Nc2ccc3ccccc3c2C1(C)C | inactive |  | 
c1cnc(N2CCN(Cc3ccc4c(c3)OCO4)CC2)nc1 | inactive |  | 
C#Cc1cccc(Nc2ncnc3cc(OCCOC)c(OCCOC)cc23)c1 | inactive |  | 
CCOC(=O)[C@H](CCc1ccccc1)N[C@@H](C)C(=O)N1Cc2ccccc2C[C@H]1C(=O)O | inactive |  | 
CC(C)N1C(=O)c2ccccc2C1=O | inactive |  | 
N[C@@H](C(=O)N[C@@H]1C(=O)N2C(C(=O)O)=C(Cl)CS[C@H]12)c1ccccc1 |  |  | -0.844% [at 10.5 µM]
O=C(O)Cc1cn(-c2ccccc2)nc1-c1ccc(Cl)cc1 | inactive |  | 
Cc1cccc(N(C)C(=S)Oc2ccc3ccccc3c2)c1 | inactive |  | 
C[C@@H](N)C(=O)O | inactive |  | 
c1ccc2c(c1)-c1ccc3ccc4cccc5cc-2c1c3c45 | inactive |  | 
CCCCCCCCCCCC[N+](C)(C)CCCS(=O)(=O)[O-] | inactive |  | 
Cc1cc(C(C)(C)C)c(O)c(C)c1Cn1c(=O)n(Cc2c(C)cc(C(C)(C)C)c(O)c2C)c(=O)n(Cc2c(C)cc(C(C)(C)C)c(O)c2C)c1=O | inactive |  | 

SMILES | Potency | outcome | activity, negative = inhibition
CC(C)=CCC/C(C)=C/C=O | inactive |  | 
COC(=O)c1ccc(C(=O)OC)c(C(=O)OC)c1 | inactive |  | 
C=C(C)c1cccc(C(=C)C)c1 | inactive |  | 
CC(=O)N[C@@H](CS)C(=O)O | inactive |  | 
CC1=CC(O)CC(C)(C)C1 (stereo not given) | inactive |  | 
NNC(=O)CP(=O)(c1ccccc1)c1ccccc1 | inactive |  | 
CC(C)CCCC(C)N (stereo not given) | inactive |  | 
NC(=O)OCC(COC(N)=O)c1ccccc1 | inactive |  | 
CCCCOCCOCCSC#N | inactive |  | 
CC(C)C/C=C(\C=O)c1ccccc1 | inactive |  | 
Nc1ccn([C@H]2CS[C@@H](CO)O2)c(=O)n1 | inactive |  | 
O=C1OCc2ccccc21 | inactive |  | 
NC(=O)Cc1cccc2ccccc12 | inactive |  | 
CCNc1nc(N)nc(Cl)n1 | inactive |  | 
Cc1cccc(C)c1NC(=O)CN1CCCCCC1 | inactive |  | 
CCC(CC)Nc1ccc(C)c(C)c1 | inactive |  | 
COc1cc(Cl)ccc1Cl | inactive |  | 
CCCCCCCCSCC | inactive |  | 
CC(=O)c1ccccc1[N+](=O)[O-] | inactive |  | 
Cc1ccc(-c2cc(C(F)(F)F)nn2-c2ccc(S(N)(=O)=O)cc2)cc1 | inactive |  | 

target: Acetylcholinesterase (Homo sapiens) (UniProt P22303); assay: Acetylcholinesterase (AChE) small molecule antagonists: enzyme-based qHTS assay (AID 1347397); conditions: Potency: AChE enzyme activity inhibition; outcome: AChE enzyme activity inhibition; series mostly up to 115 µM; also: nearly all actives have a fitted effect of over 55% in size
How it was run: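 Enzyme inhibition was scored from DTNB-detected thiocholine formed by recombinant human AChE acting on acetylthiocholine. The 30 min compound preincubation and 10 min substrate reaction were both run at room temperature, with DMSO as vehicle control.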

SMILES | Potency | outcome | activity change, negative = inhibition
COc1ccc2nc(N)sc2c1 | inactive |  | 
CCOc1ccccc1OCC1CNCCO1 (stereo not given) |  | inactive | 
CCC(Cc1c(I)cc(I)c(N)c1I)C(=O)O (stereo not given) | inactive |  | 
CC/C(=C\C(=N/O)C(N)=O)C(C)[N+](=O)[O-] (stereo not given) | inactive |  | 
Cc1cccc(OCCOc2cccc(C)c2)c1 | inactive |  | 
CCCCCCCC(=O)Oc1c(Br)cc(C#N)cc1Br | inactive |  | 
CCc1c(C(=O)NN2CCCCC2)nn(-c2ccc(Cl)cc2Cl)c1-c1ccc(Br)cc1 | inactive |  | 
Fc1ccccc1 | inactive |  | 
CC1=Nc2ccc3ccccc3c2C1(C)C | inactive |  | 
c1cnc(N2CCN(Cc3ccc4c(c3)OCO4)CC2)nc1 | inactive |  | 
C#Cc1cccc(Nc2ncnc3cc(OCCOC)c(OCCOC)cc23)c1 | inactive |  | 
CCOC(=O)[C@H](CCc1ccccc1)N[C@@H](C)C(=O)N1Cc2ccccc2C[C@H]1C(=O)O | inactive |  | 
CC(C)N1C(=O)c2ccccc2C1=O | inactive |  | 
N[C@@H](C(=O)N[C@@H]1C(=O)N2C(C(=O)O)=C(Cl)CS[C@H]12)c1ccccc1 |  |  | -0.554% [at 10.5 µM]
O=C(O)Cc1cn(-c2ccccc2)nc1-c1ccc(Cl)cc1 | inactive |  | 
Cc1cccc(N(C)C(=S)Oc2ccc3ccccc3c2)c1 | inactive |  | 
C[C@@H](N)C(=O)O | inactive |  | 
c1ccc2c(c1)-c1ccc3ccc4cccc5cc-2c1c3c45 | inactive |  | 
CCCCCCCCCCCC[N+](C)(C)CCCS(=O)(=O)[O-] | inactive |  | 
Cc1cc(C(C)(C)C)c(O)c(C)c1Cn1c(=O)n(Cc2c(C)cc(C(C)(C)C)c(O)c2C)c(=O)n(Cc2c(C)cc(C(C)(C)C)c(O)c2C)c1=O | inactive |  | 

SMILES | Potency | outcome | activity change, negative = inhibition
CC(C)=CCC/C(C)=C/C=O | inactive |  | 
COC(=O)c1ccc(C(=O)OC)c(C(=O)OC)c1 | inactive |  | 
C=C(C)c1cccc(C(=C)C)c1 | inactive |  | 
CC(=O)N[C@@H](CS)C(=O)O | inactive |  | 
CC1=CC(O)CC(C)(C)C1 (stereo not given) | inactive |  | 
NNC(=O)CP(=O)(c1ccccc1)c1ccccc1 | inactive |  | 
CC(C)CCCC(C)N (stereo not given) | inactive |  | 
NC(=O)OCC(COC(N)=O)c1ccccc1 | inactive |  | 
CCCCOCCOCCSC#N | inactive |  | 
CC(C)C/C=C(\C=O)c1ccccc1 | inactive |  | 
Nc1ccn([C@H]2CS[C@@H](CO)O2)c(=O)n1 | inactive |  | 
O=C1OCc2ccccc21 | inactive |  | 
NC(=O)Cc1cccc2ccccc12 | inactive |  | 
CCNc1nc(N)nc(Cl)n1 | inactive |  | 
Cc1cccc(C)c1NC(=O)CN1CCCCCC1 | inactive |  | 
CCC(CC)Nc1ccc(C)c(C)c1 | inactive |  | 
COc1cc(Cl)ccc1Cl | inactive |  | 
CCCCCCCCSCC | inactive |  | 
CC(=O)c1ccccc1[N+](=O)[O-] | inactive |  | 
Cc1ccc(-c2cc(C(F)(F)F)nn2-c2ccc(S(N)(=O)=O)cc2)cc1 | inactive |  | 
